# Mdm2 MdmX PPI = disrupts the human Mdm2-MdmX interaction; O15151+Q00987; SaOS-2 split-luciferase Mdm2/MdmX complementation, luminescence; inhibition, % at 8 µM; 3% of 330,000 active; AID 485346;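 active = inhibition of at least 50% at 8 µM in the primary screen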
# Target sequence (O15151 whole entry, looked up): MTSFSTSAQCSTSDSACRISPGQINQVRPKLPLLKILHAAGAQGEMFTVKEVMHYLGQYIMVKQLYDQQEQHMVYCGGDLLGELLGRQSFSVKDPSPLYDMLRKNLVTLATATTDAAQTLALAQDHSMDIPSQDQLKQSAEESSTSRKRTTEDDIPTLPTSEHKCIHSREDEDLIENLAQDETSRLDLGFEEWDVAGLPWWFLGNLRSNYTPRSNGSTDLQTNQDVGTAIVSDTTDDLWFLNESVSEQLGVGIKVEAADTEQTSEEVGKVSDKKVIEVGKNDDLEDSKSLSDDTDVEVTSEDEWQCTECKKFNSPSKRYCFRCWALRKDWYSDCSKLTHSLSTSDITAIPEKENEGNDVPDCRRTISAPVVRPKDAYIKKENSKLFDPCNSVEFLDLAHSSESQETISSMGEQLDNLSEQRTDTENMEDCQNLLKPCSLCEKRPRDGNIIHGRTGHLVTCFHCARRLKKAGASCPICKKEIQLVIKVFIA
# Target sequence (Q00987 whole entry, looked up): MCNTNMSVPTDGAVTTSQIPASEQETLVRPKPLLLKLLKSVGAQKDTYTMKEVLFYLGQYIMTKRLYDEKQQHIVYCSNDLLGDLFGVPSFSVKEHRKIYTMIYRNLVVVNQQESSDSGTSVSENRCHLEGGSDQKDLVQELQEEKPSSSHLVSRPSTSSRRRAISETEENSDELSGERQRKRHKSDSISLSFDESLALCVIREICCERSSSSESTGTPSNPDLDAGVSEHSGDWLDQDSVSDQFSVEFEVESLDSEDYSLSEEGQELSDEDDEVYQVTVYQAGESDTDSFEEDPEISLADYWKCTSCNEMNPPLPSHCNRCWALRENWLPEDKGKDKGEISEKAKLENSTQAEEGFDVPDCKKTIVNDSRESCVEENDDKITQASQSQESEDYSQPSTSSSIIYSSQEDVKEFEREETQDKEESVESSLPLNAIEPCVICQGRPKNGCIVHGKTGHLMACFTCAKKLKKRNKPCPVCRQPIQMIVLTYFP
# NR3A LBD binder = modulates the human NR3A ligand-binding domain; NR3A LBD differential scanning fluorimetry, Tm shift; 0% = protein alone, 100% = glycine-bound protein; Tm shift relative to glycine control, % at 25 µM; 2.5% of 340,000 active; AID 1259313;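 active = melting temperature shift of at least 10% of the positive control shift, at one fixed dose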
# Beta apoptosis = blocks beta cell apoptosis | INS-1E cytokine-induced death, ATP luminescence, 48 h; percent of positive-control rescue, neutral wells zero | protection from apoptosis, % (test concentration not listed) | 0.8% of 300,000 active | AID 435005;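 active = Every replicate reaches about 75%, or at least half do and their mean reaches it too, limit read from the data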;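 note: 0% = cytokine-treated negative control wells and 100% = positive control rescue; higher means more ATP so stronger rescue from cytokine killing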
# CSC inhib = cancer stem cell inhibition. cancer stem cell-like cells viability, luminescence. inhibition, % at 7.5 µM. 1.1% of 300,000 active. AID 2717; in the data active = inhibition above about 75%; tested in HMLE shEcad cells
# Gli-Sufu block = Gli-Sufu pathway antagonism; Sufu-KO-LIGHT fibroblasts, Gli luciferase reporter luminescence; inhibition, % at 5 µM; 0.74% of 340,000 active;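 active = inhibition above about 55%, limit read from the data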;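 note: 0% = DMSO-treated cells and 100% = wells with medium but no cells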
# MPTP inh = inhibitors of mitochondrial permeability transition pore. isolated mouse mitochondria, Ca2+ swelling absorbance, 30 min. inhibition, % at 10 µM. 1.4% of 360,000 active. AID 602449;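 active = inhibition of 50% or more, scaled per plate between neutral and stimulator controls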;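 note: 0% = DMSO wells given calcium and 100% = 1 mM EGTA wells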
# Mdm2-MdmX conf = human Mdm2/MdmX binding inhibition, confirmed; shares compounds with Mdm2 MdmX PPI; 55% of 10,000 active; AID 489028; inhibition, % at 8 µM; luminescent assay; in the data active = inhibition above about 40%
# Full FLuc ctr = inhibits full-length luciferase, flagging false Mdm2/MdmX hits; shares compounds with Mdm2 MdmX PPI; SaOS-2 full-length luciferase counterscreen, luminescence; inhibition, % at 8 µM; 77% of 6,200 active; AID 504607;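 active = mean inhibition at 8 µM reaching about 37%, which flags the compound as non-specific, limit read from the data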;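 note: p53-null SaOS-2 cells with luciferase driven by a doxycycline-inducible promoter; compound on cells about two nights before reading with doxycycline added after day one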
# * = called active by the depositor; ? = inconclusive; . = no result given. Rows were chosen to be rich in hits. Some 6.6% of all compounds tested hit in one or more screens of this group.
SMILES,Mdm2 MdmX PPI,NR3A LBD binder,Beta apoptosis,CSC inhib,Gli-Sufu block,MPTP inh,Mdm2-MdmX conf,Full FLuc ctr
CCN(CC)CCNC(=O)c1c(C)n(-c2ccccc2)c2cc(Br)c(OC)cc12,81*,-2,11,6,8,0,38,38*
COC(=O)c1c(-c2cccc3ccccc23)csc1NC(=O)Cc1ccc(OC)c(OC)c1,62*,1,24,37,25,2,51*,48*
Cc1cccc2c(=O)cc(C(F)(F)F)[nH]c12,38,-1,0,16,2,22,.,.
COCCN1C[C@@H](CO)O[C@@H](n2cnc3c(N(C)C(C)C)ncnc32)C1,.,.,.,.,.,-1,.,.
Oc1c(Br)cc2oc3c(c2c1CNCc1ccccc1)CCCC3,-21,-1,-2,-1,-3,3,.,.
CCCCN(CC)CCCNC(=O)c1cn(CC)c2ccc(S(=O)(=O)N3CCc4ccccc4C3)cc2c1=O,57*,-1,2,-2,41,-3,22,.
COc1cccc(NC(=O)CSc2nc3c([nH]c4ccccc43)c(=O)n2C)c1,55*,38*,28,-11,11,2,10,.
Cc1ccc(SCc2nnc(NC(=O)c3ccccc3)s2)cc1,-25,-1,-5,1,-3,-1,.,.
O=C(NCc1ccncc1)c1cccc(S(=O)(=O)NCc2ccccc2)c1,27,1,-2,-19,3,-1,.,.
O=C(NCc1ccccc1)c1cc[n+]([O-])cc1,7,2,-8,-7,-4,-1,.,.
CC(=O)N1CCc2cc(S(=O)(=O)N3c4ccccc4CC3C)ccc21 (stereo unspecified),61*,2,12,-6,0,4,54*,58*
Cc1cccc(/C=N/NC(=O)Cc2ccc(Cl)cc2)c1O,64*,2,.,16,6,16,42*,30
Cc1ccc(N2C(=O)c3cccc4c([N+](=O)[O-])ccc(c34)C2=O)c2cccnc12,92*,1,45,64,12,6,60*,60*
Cn1ccsc1=NC(=O)c1ccc(OC(F)(F)F)cc1,7,5,1,-8,-25,1,.,.
COc1ccc(C(=O)Nc2ccc(OCC(=O)N3CCOCC3)cc2)c(OC)c1OC,13,0,.,-2,8,0,.,.
OCc1ccc(-c2nn(Cc3ccccc3)c3ccccc23)o1,-12,-1,6,-7,-4,-1,.,.
c1coc(CNc2nc(N3CCCCC3)nc3ccccc23)c1,52*,2,22,3,-7,3,4,.
COc1ccc2cc3c(N)nn(C(=O)c4ccccc4[N+](=O)[O-])c3nc2c1,93*,-5,-22,-1,-24,2,87*,51*
CC(C)(C)c1ccc(-c2nc(-c3ccncc3)no2)cc1,-10,2,32,33,-39,9,.,.
O=C(Nc1ccccc1)Nc1ccccc1,.,7,.,.,-55,0,.,.
CCN1C(=O)c2cccc3c(S(=O)(=O)Nc4ccccc4)ccc1c23,81*,-18,-10,0,42,2,73*,70*
CCN(CC)S(=O)(=O)c1ccc(Cl)c(NC(=S)NC(=O)C2CCCC2)c1,50*,-6,15,8,15,8,15,.
CN1C2CCC1/C(=C\c1ccc(F)cc1)C(=O)/C2=C/c1ccc(F)cc1,89*,-2,2,0,19,2,53*,19
Cc1occc1C(=O)O/N=C(\N)c1ccccc1,72*,2,42,21,-109,1,-2,.
C#CCOCCOCCOCCNc1nc(N2CCN(C(=O)CCCCCCCCCCNC(=O)Cn3cc(C[C@@H](C)O)nn3)CC2)nc(N2CCN(C(=O)CCCCCCCCCCNC(=O)[C@@H]([C@H](C)CC)n3cc(CCCCCN)nn3)CC2)n1,98*,-2,84*,124*,-11,-8,77*,27
SMILES,Mdm2 MdmX PPI,NR3A LBD binder,Beta apoptosis,CSC inhib,Gli-Sufu block,MPTP inh,Mdm2-MdmX conf,Full FLuc ctr
Cc1ccc(NC(=O)c2nc[nH]c2C(=O)NCCN(CCNC(=O)c2[nH]cnc2C(=O)Nc2ccc(C)cc2)CCNC(=O)c2[nH]cnc2C(=O)Nc2ccc(C)cc2)cc1,90*,16*,-6,46,3,1,76*,38*
CN(C)CCCN(Cc1ccccc1)C(=S)Nc1ccc(OC(F)F)cc1,3,0,-10,2,16,-1,.,.
N#C/C(=C\C=C\c1ccccc1[N+](=O)[O-])C(=O)NCc1ccccc1,97*,-2,-28,56,0,0,66*,17
Cc1ccc(N=Nc2ccc(O)c(/C=N\NC(=O)c3ccc(N)cc3)c2)cc1C,45,1,30,11,-37,2,.,.
COc1ccc(/C=N\NC(=O)c2ccccc2Br)cc1COc1c(F)c(F)cc(F)c1F,45,-6,-3,1,-5,0,.,.
O=Cc1ccccc1OCCOc1ccccc1C=O,51*,6,20,53,-1,3,43*,91*
CCCS(=O)(=O)c1cnc(C2COc3ccccc3O2)nc1N (stereo unspecified),82*,0,12,?,49,0,85*,48*
Cc1nc(NCc2ccco2)c2c3c(sc2n1)CCC3,72*,-2,-20,2,-13,1,33,.
COc1ccc(C(=O)Nc2ccccc2C(=O)N(Cc2ccco2)C(C(N)=O)C(C)C)cc1 (stereo unspecified),66*,-3,-4,-4,-28,1,21,.
CN1/C(=C\C(=O)c2cccs2)C(C)(C)c2ccccc21,-36,-1,-2,3,-49,1,.,.
CCC(C)(C)C1CCC2(CC1)NC(=O)N(CC(=O)N(C)Cc1ccc(OC(F)F)cc1)C2=O (stereo unspecified),31,1,.,10,39,-1,.,.
O=C(c1nn2c(C(F)(F)F)cc(-c3cccs3)nc2c1Br)N1CCCc2ccccc21,28,0,16,26,11,-1,.,.
COc1ccc(-n2cc(CNCCN3CCOC3=O)c(-c3ccccc3Cl)n2)cc1,15,-1,2,-9,-1,-1,.,.
COc1ccccc1CNCC(O)Cn1c2ccccc2c2ccccc21 (stereo unspecified),90*,1,103*,64,11,-4,67*,50*
C[C@]12c3[nH]c4cc(-c5ccco5)ccc4c3CCN1C(=O)[C@@H](CC(=O)NCCN1CCOCC1)C[C@@H]2C(=O)N1CCCCC1,15,0,.,.,23,-1,.,.
CCCn1c(COc2ccc(C(=O)O)cc2)nc2ccccc21,6,2,2,-7,-4,-2,.,.
Cc1cc2cc(CCNC(=O)C3c4ccccc4Oc4ccccc43)c(=O)[nH]c2cc1C,63*,.,-12,-6,.,.,14,.
O=C(O)c1ccn[nH]1,20,-1,-1,-1,4,-1,.,.
